± gives the standard deviation.
Legend:
[1] = test system: Streptococcus suis HE06; test: percent growth relative to DMSO control; higher = less growth inhibition; conditions: 10 µM; incubation time 18 h
Experimental: (§1)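 CLSI broth microdilution: 5x10^4 CFU of Streptococcus suis (strain P1/7 or HE06) incubated with 10 µM Pathogen Box compound in cation-adjusted Mueller Hinton broth, 37 °C, 5% CO2, 18 h. Growth read as OD600 and expressed as percent of the DMSO-treated control (100%); mean ± SD of three independent experiments.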

[2] = test system: Streptococcus suis P1/7; test: as above; conditions: 10 µM; incubation time 18 h
Experimental: as §1

Row | SMILES | percent growth [1] | percent growth [2]
1 | c1ccc(-c2cc(N3CCCCC3)c3ccccc3n2)nc1 | 0.646 ± 1.1% | 0.354 ± 0.61%
2 | CCCCOC(=O)Nc1cc2nc(C3CCCCC3)[nH]c2cc1N1CCCC1 | 29.6 ± 40% | 62.9 ± 63%
3 | COC(=O)c1c(NC(=O)c2cc3ccccc3oc2=O)sc2c1CCN(Cc1ccccc1)C2 | 84.2 ± 11% | 149 ± 81%
4 | CC(C)(C)c1cnc(NC(=O)c2ccccc2O)s1 | 19.7 ± 28% | 1.61 ± 1.4%
5 | Cc1[nH]c2ccccc2c1C(c1cccs1)N1CCN(C)CC1 (configuration not stated) | 49 ± 25% | 86.1 ± 38%
6 | N#Cc1nc(-c2ccccc2)oc1S(=O)(=O)c1ccc(Cl)cc1 | 96.9 ± 9.2% | 85.2 ± 19%
7 | COc1ccc(C2=NN(C3CCCCCC3)C(=O)C2(C)C)cc1OCCCCOc1ccc(-c2nn[nH]n2)cc1 | 2.58 ± 3.1% | 16.3 ± 27%
8 | COc1ccc(N(CCc2cccc(C)n2)C(C)=O)cc1 | 112 ± 54% | 62.6 ± 12%
9 | COc1ccc2nccc(NC(=O)C3CCN(CCc4ccc(Cl)cc4)CC3)c2n1 | 74.3 ± 59% | 28.6 ± 47%
10 | Cc1cc2nc(NC(=O)C(C)(C)C)nc(Cl)c2n1Cc1ccc(Cl)cc1 | 115 ± 19% | 109 ± 58%
11 | NS(=O)(=O)c1cncc(-c2ccc3nccc(-c4cn[nH]c4)c3n2)c1 | 102 ± 33% | 77.6 ± 23%
12 | Cc1ccc2[nH]c3c(NCCN(C)C)ncnc3c2c1 | 96.1 ± 12% | 172 ± 110%
13 | COc1cc2ncnc(NC3CCN(Cc4ccccc4)CC3)c2cc1OC | 103 ± 27% | 122 ± 11%
14 | Cc1ccc2cc(C3NC(=O)c4ccccc4N3)c(Cl)nc2c1 (configuration not stated) | 72.4 ± 16% | 116 ± 46%
15 | COc1cc(-c2cc(-c3ccc(S(C)(=O)=O)cc3)cnc2N)ccc1O | 106 ± 34% | 70.7 ± 22%
16 | O=C(C1CCN(c2nnnn2-c2ccccc2)CC1)N1CCc2ccccc2C1 | 86.9 ± 28% | 62.4 ± 21%

Source: the supplement of paper PMC7866885, “A novel bicyclic 2,4-diaminopyrimidine inhibitor of Streptococcus suis dihydrofolate reductase” (PeerJ, 2021)
